Assay results as given in PubChem BioAssay AID2147 (National Center for Advancing Translational Sciences (NCATS), 2009).
The campaign covered roughly 230,000 compounds. About 3,600 (1.6%) were called active. Entries that show only a call come without a potency. Inconclusive results (about 15%) are left out. Calls come from the whole dose curve; as a rule, active = well fitted inhibition curve with a large enough effect (not every such curve was filed as active); inconclusive = small, poorly fitted or top-dose-only effect, or another doubt; inactive = no such curve, though single readings can be large or run the other way. This excerpt belongs to a sample that is enriched for actives.

What follows are compounds tested against Lysine-specific demethylase 4E (Homo sapiens) (UniProt B2RXH2) (assay: qHTS Assay for Inhibitors of Human Jumonji Domain Containing 2E (JMJD2E)). Conditions: JMJD2E catalytic domain, FDH-coupled NADH fluorescence (FDH is formaldehyde dehydrogenase); series mostly up to 57.1 µM.
Chain of Lysine-specific demethylase 4E (Homo sapiens) (B2RXH2 1-337 limits assumed): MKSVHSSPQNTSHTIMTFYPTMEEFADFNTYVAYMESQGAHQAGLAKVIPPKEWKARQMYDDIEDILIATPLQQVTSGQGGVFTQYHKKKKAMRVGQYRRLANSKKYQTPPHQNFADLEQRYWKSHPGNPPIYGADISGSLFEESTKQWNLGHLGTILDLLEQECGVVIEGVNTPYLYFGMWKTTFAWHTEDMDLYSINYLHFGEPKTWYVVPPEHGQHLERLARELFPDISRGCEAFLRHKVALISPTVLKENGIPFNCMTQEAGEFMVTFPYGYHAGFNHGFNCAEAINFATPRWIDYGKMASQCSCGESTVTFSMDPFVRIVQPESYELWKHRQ
Description: Assay Provider: Structural Genomics Consortium [SGC] Screening Center PI: Austin, C.P. Screening Center: NIH Chemical Genomics Center [NCGC] The fine interplay among methylation states of several lysine residues on the tails of histone proteins is a major determinant of the transcriptional state of the associated DNA coding regions and is commonly referred to as the histone code. Histone lysine demethylases catalyze the removal of methyl groups from methylated lysine sidechains on histones H3 and H4, thus antagonizing the reactions catalyzed by histone lysine methyltransferases. […] In search for novel inhibitors of JMJD2E demethylase, a member of the largest set of histone demethylases belonging to the Fe(II) and 2-oxoglutarate oxygenase (2OG) superfamily, we performed a quantitative high-throughput screen (Inglese 2006) by using an assay which utilizes a trimethylated peptide substrate corresponding to a fragment of histone H3 (sequence ARKme3STGGK) with detection of the formaldehyde co-product in real time by a formaldehyde dehydrogenase (FDH) coupled reaction. FDH catalyzes oxidation of formaldehyde to formic acid with the concomitant reduction of the non-fluorescent beta-nicotinamide adenine dinucleotide hydrate (NAD+) cofactor to the fluorescent NADH co-product. References: Inglese, J., Auld, D., Jadhav, A., Johnson, R., Simeonov, A., Yasgar, A., Zheng, W. and Austin, C. Proc Natl Acad Sci USA 2006, 103, 11473-11478. N. R. Rose, S. S. Ng, J. Mecinovic, B. M. Lienard, S. H. Bello, Z. Sun, M. A. McDonough, U. Oppermann and C. J. Schofield, J Med Chem, 2008, 51, 7053-7056. Sakurai, M., Rose, N., Schultz, L., Quinn, A., Jadhav, A., Ng, S., Oppermann, U., Schofield, C.J. and Simeonov, A. Mol BioSystems 2009, in press. S. Michael, D. Auld, C. Klumpp, A. Jadhav, W. Zheng, N. Thorne, C. Austin, J. Inglese and A. Simeonov, Assay Drug Dev Technol, 2008, 6, 637-657.
Reagents and Controls: Ferrous ammonium sulfate, (+)-sodium L-ascorbate, beta-nicotinamide adenine dinucleotide hydrate (NAD+), Tween-20, formaldehyde dehydrogenase from P. putida (FDH), and disodium 2-oxoglutarate were from Sigma (St. Louis, MO). Black solid-bottom 384-well or 1,536-well assay plates were from Greiner Bio-One (Monroe, NC). Enzyme was supplied by Prof. Udo Oppermann, SGC-Oxford. The catalytic domain of human JMJD2E (residues 1-337) was produced as an N-terminally His6-tagged protein in E. coli, and purified by Ni-affinity chromatography and size-exclusion chromatography, and stored in HEPES 50 mM/ NaCl 500 mM pH 7.5, as reported in Rose 2008. The trimethylated histone peptide substrate ARK(me3)STGGK was synthesized and HPLC-purified by the Tufts University Core Facility (Boston, MA). Substrate solution (Sakurai 2009) contained 50 uM ARK(me3)STGGK, 0.00025 U/uL FDH, 50 uM 2-oxoglutarate, 250 uM NAD+, 1 mM ascorbate, and 10 uM ferrous ammonium sulfate. Controls and plate map: Buffer (150 mM HEPES pH 7.5 containing 0.01% Tween-20) in columns 3 and 4 as negative control (no enzyme) and 100 nM JMJD2E final concentration in columns 1,2, and 5-48. Assay Steps: Enzyme and buffer solutions (3 uL) were dispensed into a 1,536-well Greiner black solid-bottom assay plate. The library compounds (23 nL) were transferred using a Kalypsys pintool equipped with 1,536-pin array. The plate was incubated at room temperature (15 min), and then a 1 uL aliquot of substrate solution was added to initiate the reaction. The plate was transferred to ViewLux imager where an initial reading using standard UV optics (Ex 340 nm, Em 450 nm) was obtained. The plate was then removed from the reader, incubated for 30 minutes at room temperature, and returned to the reader for a second fluorescence reading. A fully automated robotic screening system (Kalypsys Inc, San diego, CA) was used to perform the above steps as described previously (Michael 2008). […]
Note: nearly all actives have a fitted effect of over 50% in size.
Potency is the fitted concentration of half-maximal effect.

Row | Compound | Potency
1 | CC1=C2C(=O)C3C(CC=C4CC(OC5OC(O)C(O)C(O)C5CO)CCC43C)C2CCC12OC1CC(C)CNC1C2C (stereo not given) | inactive
2 | Cc1cccc(OP(=O)(Oc2cccc(C)c2)OC(c2ccccc2)C(F)(F)F)c1 (stereo not given) | inactive
3 | Fc1ccc(C2N3CCCN23)cc1 (stereo not given) | inactive
4 | O=C(Cn1c(=O)n(CC2CS2)c2ccccc21)N1CCCCC1 (stereo not given) | inactive
5 | O=C(OCC1O[C@@H](OC(=O)c2cc(O)c(O)c(O)c2)[C@@H](OC(=O)c2cc(O)c(O)c(O)c2)[C@@H](OC(=O)c2cc(O)c(O)c(O)c2)[C@@H]1OC(=O)c1cc(O)c(O)c(O)c1)c1cc(O)c(O)c(O)c1 (stereo not given in full) | 3.16 µM (active)
6 | CC/C(=N\NC(=O)c1ccccc1O)c1c(O)n(Cc2ccccc2)c(=O)[nH]c1=O | 25.1 µM (active)
7 | CCCCC/C=C\C/C=C\C/C=C\C=C\[C@H](CCCC(=O)O)OO | inactive
8 | CNCC[C@H](Oc1ccc(C(F)(F)F)cc1)c1ccccc1 | inactive
9 | C[C@]12CC[C@@H]3C(=CCc4cc(O)ccc43)[C@@H]1CCC2=O | inactive
10 | CC1=C(C(=O)Nc2ccccc2)S(=O)(=O)CCO1 | inactive
11 | CNC(C)[C@@H](O)c1ccccc1 (stereo not given in full) | inactive
12 | CC[C@H]1CN2CCc3cc(OC)c(OC)cc3[C@@H]2C[C@@H]1C[C@H]1NCCc2cc(OC)c(OC)cc21 | inactive
13 | O=c1[nH]c(=O)n(Cc2ccccc2)c(O)c1/C=N/Nc1c(F)c(F)c(F)c(F)c1F | inactive
14 | CC1CCCCN1Cc1cccnc1 (stereo not given) | 20 µM (active)
15 | C[C@H]1CC[C@@]2(NC1)O[C@@H]1C[C@H]3[C@@H]4CC=C5C[C@@H](O)CC[C@]5(C)[C@@H]4CC[C@]3(C)[C@@H]1[C@@H]2C | inactive
16 | COc1cccc(N2C(=O)NC(=O)/C(=C\c3ccc([N+](=O)[O-])s3)C2=O)c1 | 17.8 µM (active)
17 | c1cncc(CNC2=NCCC2)c1 | inactive
18 | O=C(COC(=O)c1ccccc1)Nc1ccc(Cl)cc1C(=O)c1ccccc1 | inactive

Row | Compound | Potency
19 | Cc1ccccc1N1C(=O)NC(=O)/C(=C\c2cc(C)n(C)c2C)C1=O | inactive
20 | Cc1cccc(N2C(=O)NC(=O)/C(=C\c3cnn(-c4ccccc4)c3)C2=O)c1 | inactive
21 | C[N+]12CN3CN(CN(C3)C1)C2 | inactive
22 | CCC(=NCCc1ccccc1)c1c(O)n(C2CCCCC2)c(=O)[nH]c1=O | inactive
23 | CN(C)C1C(=O)C(C(N)=O)=C(O)[C@@]2(O)C(=O)C3=C(O)c4c(O)cccc4[C@@](C)(O)C3C[C@@H]12 (stereo not given in full) | 10 µM (active)
24 | CN(C)CC1CCCCC1OC(=O)c1ccc(Cl)c(Cl)c1 (stereo not given) | inactive
25 | COC1=C[C@]23CCCN2CCc2cc4c(cc2[C@@H]3[C@@H]1O)OCO4 | inactive
26 | COc1cccc(CN2CCCC(C(=O)c3ccccc3SC)C2)c1O (stereo not given) | inactive
27 | CNC(=O)O/N=C(\N)Cc1csc2ccc(Cl)cc12 | inactive
28 | COc1ccccc1N1CCN(C(CNC(=O)Oc2ccccc2)c2cccnc2)CC1 (stereo not given) | inactive
29 | C/C(=C\C=C/[C@@H](C)C(=O)O)[C@H]1CN[C@H](C(=O)O)[C@@H]1CC(=O)O | 12.6 µM (active)
30 | COc1ccc(C(=O)CC2C(=O)N(C)C(=O)N(C)C2=O)cc1 | inactive
31 | Cc1ccc(N2C(=O)NC(=O)C(CCc3ccncc3)(Cc3cccc(Cl)c3Cl)C2=O)cc1 (stereo not given) | inactive
32 | O=c1oc2ccccc2c(O)c1C(c1ccccc1O)c1c(O)c2ccccc2oc1=O | inactive
33 | N#Cc1c(Cl)c(Cl)c(Cl)c(C#N)c1Cl | inactive
34 | CCOC(=O)C1SC2(C(F)(F)C(F)F)CC1(O)c1c(c(OC)c3occc3c1OC)O2 (stereo not given) | inactive
35 | CC(=O)c1c(O)c(C)c(O)c(Cc2c(O)c3c(c(C(=O)/C=C\c4ccccc4)c2O)OC(C)(C)C=C3)c1O | 20 µM (active)
